Assay results: PubChem BioAssay AID2187 (The Scripps Research Institute Molecular Screening Center, 2009)
Among all 1,300 compounds or so, about 1,200 (92%) were called active.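 How the source made its calls: active means inhibition of the VIM-2 beta-lactamase enzyme above about 11% from the earlier first-round screen (limit read from the data); inactive means the rest.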 The set was probably picked from earlier hits. A selection follows.

What follows are molecules tested on VIM-2 metallo-beta-lactamase (Pseudomonas aeruginosa) (assay: inhibition of VIM-2 nitrocefin hydrolysis – biochemical, epi-absorbance, hits shared with IMP-1 screen, confirmation (AID 2187;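 further: 0% = VIM-2 with DMSO and 100% = buffer wells without enzyme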)). Conditions: purified VIM-2, nitrocefin hydrolysis, at 5.6 µM, hits give high values.

Structure (SMILES) | inhibition
Cc1cc(=O)oc2c(C)c(OCC(=O)N3CCN(Cc4ccc5c(c4)OCO5)CC3)ccc12 | 58.3% (active)
Cc1cc(OCc2cc(C(=O)O)oc2C)c2c3c(c(=O)oc2c1)CCCC3 | 73.5% (active)
